WT yeast gro inh = growth inhibition of WT yeast, mitochondrial fusion screen; AID 1362; mitochondrial fusion phenotypic screen, WT strain; 190,000 tested, 2.1% active; inhibition, % at 10 µM; in the data active means inhibition above about 58%; tested in S. cerevisiae
L major viab = inhibitors of Leishmania major promastigote growth; Leishmania major promastigotes, resazurin fluorescence viability; inhibition, % at 10 µM; 200,000 tested, 9% active; AID 1063; in the data active means inhibition above about 50%;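 further: promastigotes grown with compound for 44 hours at 28 °C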
Ins promoter up = MIN6 insulin promoter up-regulation | z-score at 5 µM | MIN6 insulin promoter-GFP reporter, high-content imaging; hits give high values | 190,000 tested, 0.3% active;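 active means z-score above 3 at 5 µM with at least 500 cells counted in the well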
Autophagy HCS = alters autophagy in cells. MEF GFP-LC3 puncta imaging; test concentration mostly 10 µM. calls only at 10 µM (by protocol). 190,000 tested, 0.98% active;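 active means percentage of spot-positive cells more than 3 SD above its plate mean, without a fluorescence outlier flag or 80% toxicity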;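 further: spot-positive cell cutoff set from DMSO-treated cells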
INS promoter inh = TRM-6 insulin promoter activity inhibition | inhibition, % at 2 µM | 130,000 tested, 0.9% active | AID 1273 | TRM-6 cells (human fetal islet line), insulin promoter-eGFP reporter, imaging; reporter expression induced with tamoxifen;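 active means inhibition above the mean plus 3 SD, with well images judged a real hit on visual review, cut at about 60% in these data, passing the limit was not always enough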
The depositor's hits bear a star. An excerpt weighted towards active compounds, which were near 11% of everything screened.

How did COc1cc2c(cc1OC)C1Cc3ccc(OC)c(OC)c3CN1CC2 (stereo unspecified) do in these assays?
WT yeast gro inh: -18; L major viab: 95*; Ins promoter up: 0.17; Autophagy HCS: inactive

How did CCc1cccc(OCCCn2ccnc2)c1 do in these assays?
WT yeast gro inh: 11; L major viab: 95*; Ins promoter up: -0.17; Autophagy HCS: inactive; INS promoter inh: -15

What do the screens show for `Cc1onc(-c2ccccc2)c1NC(=O)N(CCC#N)Cc1ccccc1`?
Ins promoter up: -0.29

Results for CCOc1ccc(NC(=O)NCc2cccnc2)cc1 ?
WT yeast gro inh: -1; L major viab: 4; Ins promoter up: -0.58; Autophagy HCS: inactive

What do the screens show for `COc1cc(C(=O)Nc2ccc(S(=O)(=O)N3CCc4ccccc43)cc2)cc(OC)c1OC`?
WT yeast gro inh: 0; L major viab: 29; Ins promoter up: -0.5; Autophagy HCS: inactive; INS promoter inh: 46

What do the screens show for `COc1ccccc1/C=C/C=N/NC(=O)c1ccc2nc[nH]c2c1`?
WT yeast gro inh: 3; L major viab: 56*; Autophagy HCS: inactive; INS promoter inh: 55

How did COc1ccc(CCNC(=O)CSc2nnc3ccccn23)cc1 do in these assays?
WT yeast gro inh: 20; L major viab: -12; Ins promoter up: -0.14; Autophagy HCS: inactive

How did CCN(c1cccc(C)c1)S(=O)(=O)c1ccc2c(c1)CCN2C(C)=O do in these assays?
WT yeast gro inh: -31; L major viab: 94*; Ins promoter up: -0.29; Autophagy HCS: inactive; INS promoter inh: 17

How did Cc1cccc2cc(CN(Cc3cccs3)C3(c4nnnn4C4CCCC4)CCCC3)c(=O)[nH]c12 do in these assays?
WT yeast gro inh: 19; L major viab: 73*; Ins promoter up: -1.4; Autophagy HCS: inactive

Results for Cc1nnsc1C(=O)Nc1cc(Cl)ccc1Cl ?
WT yeast gro inh: -17; L major viab: -1; Autophagy HCS: inactive; INS promoter inh: 56

Results for C=CCn1c(-c2oc3nc(-c4ccccc4)cc(-c4ccccc4)c3c2N)n[nH]c1=S ?
WT yeast gro inh: 6; L major viab: 24; Ins promoter up: 5.6*; Autophagy HCS: inactive

What do the screens show for `CCOC(=O)c1cc(C#N)c(N2CCN(c3ccccn3)CC2)nc1-c1ccccc1`?
WT yeast gro inh: -10; L major viab: -1; Ins promoter up: -1.5; Autophagy HCS: inactive

How did CCN(CC)c1ccc(S(=O)(=O)Nc2cc(Cl)ccc2Cl)cc1NC(=S)NC(=O)C1CCCC1 do in these assays?
WT yeast gro inh: 18; L major viab: 56*; Ins promoter up: 0.04; Autophagy HCS: inactive; INS promoter inh: -33

What do the screens show for `N#C/C(=C/c1ccc(N2CCCCCC2)o1)c1ccc(F)cc1`?
WT yeast gro inh: 16; L major viab: 27; Autophagy HCS: active; INS promoter inh: -45

Results for COc1ccc(N2CCN(C(=O)C3CC(O)CN3S(=O)(=O)c3ccc([N+](=O)[O-])cc3)CC2)cc1 (stereo unspecified) ?
WT yeast gro inh: 0; L major viab: 15; Ins promoter up: -0.05; Autophagy HCS: inactive; INS promoter inh: 7

Results for CC(C)Cn1c(C(C)C)nc([N+](=O)[O-])c1S(=O)(=O)c1ccc(F)cc1 ?
WT yeast gro inh: 0; L major viab: 96*; Ins promoter up: -0.28; Autophagy HCS: inactive

What do the screens show for `O=C(NC12CC3CC(CC(C3)C1)C2)c1ccc(COc2ccc(Cl)cc2[N+](=O)[O-])o1`?
WT yeast gro inh: 6; L major viab: 17; Autophagy HCS: inactive; INS promoter inh: -41

Results for O=[N+]([O-])c1nn(-c2ccccc2)n(O)c1=NC1CCN(Cc2ccccc2)CC1 ?
WT yeast gro inh: -16; L major viab: 42; Ins promoter up: 0.11; Autophagy HCS: inactive

How did Cc1ccc2cc(/C=N/Nc3nc4ccccc4[nH]3)c(Cl)nc2c1 do in these assays?
WT yeast gro inh: 59*; L major viab: 12; Ins promoter up: -0.02; Autophagy HCS: inactive

What do the screens show for `CC/C(Cc1ccccc1)=N/NC(=O)c1cccc(Br)c1`?
WT yeast gro inh: 2; L major viab: -10; Ins promoter up: -0.44; Autophagy HCS: inactive; INS promoter inh: -7

Results for COCCNC(=O)C(C(=O)c1ccc(F)cc1)n1cc(C)ccc1=O (stereo unspecified) ?
WT yeast gro inh: 2; L major viab: -4; Ins promoter up: 0.16; Autophagy HCS: inactive; INS promoter inh: -10

Results for O=C(N/N=C/c1ccc([N+](=O)[O-])s1)c1cccc(Br)c1 ?
WT yeast gro inh: -2; L major viab: 100*; Autophagy HCS: inactive; INS promoter inh: -50

How did COc1ccccc1NC(=O)C1=C(C)NC(=O)NC1c1ccccc1[N+](=O)[O-] (stereo unspecified) do in these assays?
WT yeast gro inh: 7; L major viab: 2; Ins promoter up: -0.13; Autophagy HCS: inactive; INS promoter inh: -67

How did Cc1ccc(NC(=S)NCC2CCN(C(C)c3ccccc3)C2)cc1C (stereo unspecified) do in these assays?
WT yeast gro inh: 15; L major viab: 82*; Ins promoter up: -0.33; Autophagy HCS: inactive
